PubChem BioAssay (Tox21)
Inconclusive results are not listed. Where a call stands in place of a potency, no number is given. Calls of active or inactive are those of the source. The call rests on the fitted dose curve; in most records, active means well fitted inhibition curve with a large enough effect in the repeat runs; inconclusive means weak or mixed curves; inactive means no such curve, though single readings can be large or run the other way.

target: Estrogen receptor (Homo sapiens) (UniProt P03372); assay: qHTS assay to identify small molecule antagonists of the estrogen receptor alpha (ER-alpha) signaling pathway using the BG1 cell line in the presence of 0.1 nM 17-beta-estradiol (AID 1259244); conditions: VM7Luc4E2 (BG1) ERE-luciferase, antagonist mode, 0.1 nM E2, 22 h; series mostly up to 92.4 µM; further: nearly all actives have a fitted effect of over 50% in size
In short: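 Luminescence after ONE-Glo (30 min, room temperature) measured ERE-luciferase activity in VM7Luc4E2 cells treated 22 h with compound and 0.1 nM final 17beta-estradiol as stimulator.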
Potency means the concentration at half of the fitted maximal effect.

Estrogen receptor (Homo sapiens), sequence (P03372 whole entry, looked up): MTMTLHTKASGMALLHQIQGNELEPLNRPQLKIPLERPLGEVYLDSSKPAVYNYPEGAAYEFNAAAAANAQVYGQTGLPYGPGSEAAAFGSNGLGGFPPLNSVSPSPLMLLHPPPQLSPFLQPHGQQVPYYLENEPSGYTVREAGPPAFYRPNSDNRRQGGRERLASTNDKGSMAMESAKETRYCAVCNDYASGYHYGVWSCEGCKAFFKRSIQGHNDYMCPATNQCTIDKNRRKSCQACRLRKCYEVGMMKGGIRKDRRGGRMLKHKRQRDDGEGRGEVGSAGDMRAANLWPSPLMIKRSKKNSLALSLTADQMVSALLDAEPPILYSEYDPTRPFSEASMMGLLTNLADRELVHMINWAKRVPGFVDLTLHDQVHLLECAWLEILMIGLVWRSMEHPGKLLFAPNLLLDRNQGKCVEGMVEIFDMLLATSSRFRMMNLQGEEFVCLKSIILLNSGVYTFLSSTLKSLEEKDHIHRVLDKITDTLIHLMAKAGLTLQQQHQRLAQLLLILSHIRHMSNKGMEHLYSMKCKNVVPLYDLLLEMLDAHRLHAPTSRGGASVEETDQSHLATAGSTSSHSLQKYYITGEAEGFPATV

| Structure (SMILES) | Potency |
| --- | --- |
| O=C(NCc1cccnc1)Nc1ccc([N+](=O)[O-])cc1 | inactive |
| CC[C@H]1C[C@H]2[C@@H]3CCC4=CC(=O)CC[C@@H]4[C@H]3CC[C@]2(C)[C@H]1O | inactive |
| O=C(CBr)Nc1ccc(Cl)cc1C(=O)c1ccccc1F | inactive |
| ClCC(Br)CBr (centres undefined) | inactive |
| COc1c(C(C)(C)C)cc([N+](=O)[O-])c(C)c1[N+](=O)[O-] | inactive |
| c1ccoc1 | inactive |
| CCCC(=O)Cl | inactive |
| Nc1nc(=S)[nH][nH]1 | inactive |
| Brc1ccc(Oc2ccccc2)cc1 | inactive |
| O=C1NCN(c2ccccc2)C12CCN(CCCOc1ccc(F)cc1)CC2 | 7.5 µM (active) |
| O=[N+]([O-])c1ccc(F)c([N+](=O)[O-])c1 | 27.6 µM (active) |
| CCOP(=O)(OCC)O/C(=C/Cl)c1ccc(Cl)cc1Cl | 54.5 µM (active) |
| CCOP(=S)(OCC)SCSCC | inactive |
| ClC=C(Cl)Cl | inactive |
| COC(N)=O | inactive |
| CCC(Cl)CCl (centres undefined) | inactive |
| CCCN(CCCl)c1c([N+](=O)[O-])cc(C(F)(F)F)cc1[N+](=O)[O-] | inactive |
| Cn1cc[n+](C)c1 (tested in a mixture with another compound) | inactive |
| C=CC(C)=O | inactive |
| O=C(NC(=O)c1c(F)cccc1F)Nc1ccc(OC(F)(F)C(F)OC(F)(F)F)c(Cl)c1 (centres undefined) | inactive |
| COc1cc(Cl)c(OC)cc1Cl | inactive |
| COCCOCCO | inactive |
| Clc1ccc(C(OCCN2CCCCC2)c2ccccc2)cc1 (centres undefined) | inactive |
| CCOP(=S)(Oc1ccc([N+](=O)[O-])cc1)c1ccccc1 (centres undefined) | inactive |
